The values that follow come from PubChem BioAssay.

Calls of active or inactive are those of the source.

Test [1] is described as follows: optical density shifts of acrAB sulA E. coli – strain DRC41, OD650, 48 h, E. coli filamentation inducer project, primary screen (AID 1152).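 Note: E. coli MC1000 strain DRC41 lacking acrAB efflux pump and sulA.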 Conditions: higher = more signal, called active from +8 up or from −8 down.
Test [2] in a line: probe aLefty1 binding on compound microarray – biochemical, small-molecule microarray, 635/667 nm fluorescence, primary screen (AID 1153).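 Note: score merges spot fluorescence with signal-to-noise ratio from the scanned slide images.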 The following applies: higher = more signal.
Test [3] in a line: plasmodial surface anion channel blockers, osmotic lysis – cell-based, P. falciparum Indochina, OD700, 1 h, primary screen (AID 1154). Conditions: P. falciparum Indochina infected RBC osmotic lysis, higher = more signal, called active from +8 up or from −8 down.
A short description of test [4]: plasmodial surface anion channel blockers, osmotic lysis – cell-based, P. falciparum Indochina, OD700, 2 h, primary screen (AID 1155).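 Note: lysis reports solute entry through the parasite surface anion channel PSAC.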 Conditions: P. falciparum Indochina infected erythrocytes, higher = more signal, called active from +8 up or from −8 down.
Test [5] can be described thus: changes in parasitized red cell lysis, either direction – P. falciparum Indochina, OD700, 3 h, PSAC antagonist project, primary screen (AID 1156). Conditions: P. falciparum-infected erythrocytes, osmotic lysis, higher = more signal, called active from +8 up or from −8 down.
Test [6] is described as follows: plasmodial surface anion channel blockers, osmotic lysis – cell-based, P. falciparum Indochina, OD700, 18 h, primary screen (AID 1157). The following applies: P. falciparum Indochina infected erythrocytes, osmotic lysis OD700, 18 h; higher = more signal, called active from +8 up or from −8 down.
The nature of test [7]: S6 kinase pathway phospho-S6 level changes – cell-based, A549, cytoblot, luminescence, serum-stimulated, primary screen (AID 1158).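 Note: serum-stimulated A549 lung adenocarcinoma cells; signal is phosphorylated S6 detected by cytoblot immunostaining with HRP secondary.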 Conditions: 5 h, higher = more signal.
Test [8] deals with NADPH oxidase 2 (Homo sapiens) (UniProt P04839). Nature of the test: compounds shifting NOX2 Amplex Red fluorescence – cell-based, HEK293-NOX2, PMA-stimulated, NOX inhibitor project, primary screen (AID 1159). Note: test concentration not given here. Conditions: 45 min, higher = more signal, called active from +8 up or from −8 down.
NADPH oxidase 2 (Homo sapiens), sequence (P04839 whole entry, looked up): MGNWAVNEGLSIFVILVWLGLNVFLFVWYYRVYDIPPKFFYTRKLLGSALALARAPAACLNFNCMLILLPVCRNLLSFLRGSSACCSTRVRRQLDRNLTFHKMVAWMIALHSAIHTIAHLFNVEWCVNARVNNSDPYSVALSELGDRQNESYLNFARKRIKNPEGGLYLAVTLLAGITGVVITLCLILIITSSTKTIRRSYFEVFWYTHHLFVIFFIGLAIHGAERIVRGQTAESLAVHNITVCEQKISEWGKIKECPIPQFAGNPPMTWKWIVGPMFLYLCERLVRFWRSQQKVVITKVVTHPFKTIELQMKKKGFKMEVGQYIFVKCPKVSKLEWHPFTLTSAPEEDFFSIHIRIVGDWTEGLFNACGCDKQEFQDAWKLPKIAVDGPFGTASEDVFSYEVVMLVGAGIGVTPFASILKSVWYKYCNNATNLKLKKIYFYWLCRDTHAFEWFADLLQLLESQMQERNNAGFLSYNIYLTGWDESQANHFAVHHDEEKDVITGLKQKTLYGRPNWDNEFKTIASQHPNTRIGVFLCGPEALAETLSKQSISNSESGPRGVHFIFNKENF
Test [9] deals with NADPH oxidase 4 (Homo sapiens) (UniProt Q9NPH5). Nature of the test: compounds shifting NOX4 Amplex Red fluorescence – cell-based, HEK293-NOX4, tetracycline-induced, NOX inhibitor project, primary screen (AID 1160). The following applies: HEK293-NOX4, Amplex Red H2O2 fluorescence, 45 min; higher = more signal, called active from +8 up or from −8 down.
NADPH oxidase 4 (Homo sapiens), sequence (Q9NPH5 whole entry, looked up): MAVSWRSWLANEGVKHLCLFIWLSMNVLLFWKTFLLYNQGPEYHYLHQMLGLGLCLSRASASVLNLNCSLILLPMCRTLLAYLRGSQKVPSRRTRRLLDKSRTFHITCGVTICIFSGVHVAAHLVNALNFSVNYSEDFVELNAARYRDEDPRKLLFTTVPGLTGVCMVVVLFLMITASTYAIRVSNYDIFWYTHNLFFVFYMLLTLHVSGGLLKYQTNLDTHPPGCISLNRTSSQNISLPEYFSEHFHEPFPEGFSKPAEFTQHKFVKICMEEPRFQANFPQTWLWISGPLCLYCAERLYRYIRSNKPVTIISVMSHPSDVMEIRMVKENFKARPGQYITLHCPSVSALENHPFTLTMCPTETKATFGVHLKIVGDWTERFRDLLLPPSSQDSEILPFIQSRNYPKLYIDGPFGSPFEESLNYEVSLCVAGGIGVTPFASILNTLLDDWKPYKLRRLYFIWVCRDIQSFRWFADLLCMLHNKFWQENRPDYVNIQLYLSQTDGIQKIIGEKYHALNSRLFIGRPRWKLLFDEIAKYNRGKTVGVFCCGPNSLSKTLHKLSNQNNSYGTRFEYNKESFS
In test [10] the target is NADPH oxidase 5 (Homo sapiens) (UniProt Q96PH1). The test can be described thus: compounds shifting NOX5 Amplex Red fluorescence – cell-based, HEK293-NOX5, NOX inhibitor project, primary screen (AID 1161). The following applies: HEK293-NOX5, ionomycin, 45 min, higher = more signal.
NADPH oxidase 5 (Homo sapiens), sequence (Q96PH1 whole entry, looked up): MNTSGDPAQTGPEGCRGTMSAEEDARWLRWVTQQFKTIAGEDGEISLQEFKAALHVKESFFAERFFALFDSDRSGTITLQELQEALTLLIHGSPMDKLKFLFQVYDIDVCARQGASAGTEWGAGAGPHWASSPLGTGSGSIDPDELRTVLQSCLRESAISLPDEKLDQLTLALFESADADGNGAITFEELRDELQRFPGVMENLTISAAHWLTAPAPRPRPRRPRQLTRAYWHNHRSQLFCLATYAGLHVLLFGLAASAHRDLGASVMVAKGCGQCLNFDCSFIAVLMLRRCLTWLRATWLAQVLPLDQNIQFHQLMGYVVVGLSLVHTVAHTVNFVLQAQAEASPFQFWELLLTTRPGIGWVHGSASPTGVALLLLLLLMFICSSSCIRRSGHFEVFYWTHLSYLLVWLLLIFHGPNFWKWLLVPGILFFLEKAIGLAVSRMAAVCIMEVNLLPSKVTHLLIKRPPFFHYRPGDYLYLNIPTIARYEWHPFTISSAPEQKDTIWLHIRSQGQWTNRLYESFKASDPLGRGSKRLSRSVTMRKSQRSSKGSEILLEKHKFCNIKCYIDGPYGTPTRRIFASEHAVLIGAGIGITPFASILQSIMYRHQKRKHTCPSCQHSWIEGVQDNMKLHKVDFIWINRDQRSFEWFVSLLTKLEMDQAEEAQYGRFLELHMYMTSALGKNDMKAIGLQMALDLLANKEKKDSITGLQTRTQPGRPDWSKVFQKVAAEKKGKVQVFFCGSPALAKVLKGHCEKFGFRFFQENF

On to `C=CC[C@H](OC(=O)Nc1ccc(SC)cc1)c1ccc(OCCO)cc1`, for which the z-score in test [1] is -0.393 (inactive); in test [3], 31 (active); in [4], 17.3 (active); in test [5], 3.54 (inactive); in [6], 1.58 (inactive); in test [7], -0.161. The results for the z-score in test [8], in [9] and in [10] were -1.96 (inactive), -0.438 (inactive) and -1.34, respectively. Moreover, the composite z-score in test [2] is -0.0987.
On to `CO[C@H]1O[C@H](CO)[C@@H](OC(=O)CCc2ccccc2)[C@H](OC(=O)c2cc3ccccc3[nH]2)[C@H]1OC(=O)c1cc2ccccc2[nH]1`, for which the z-score in test [1] is 2.71 (inactive); in test [3] it was 2.39 (inactive); in [4], 0.923 (inactive); in [5], -2.27 (inactive); in test [6] it was 1.1 (inactive); in test [7], 2.17. The z-score is -0.601 (inactive) in test [8], 0.0901 (inactive) in test [9] and 0.855 in test [10]. The molecule further yielded a composite z-score in [2] of -0.162.
For `COC(=O)c1c2oc(c1C(=O)OC)C(=O)N1CCC[C@H]1Cn1nncc1CN(Cc1ccccc1)C(=O)N[C@H](CO)CC2`, the z-score in [1] was 1.53 (inactive); in test [3] it was 0.834 (inactive); in [4], 0.609 (inactive); in test [5], -0.418 (inactive); in [6] it was 0.924 (inactive); in [7] it was 0.429. The z-score was -0.521 (inactive) in test [8], 0.556 (inactive) in [9] and 1.19 in [10]. The same molecule returned a composite z-score in test [2] of 0.0429.
Consider `[N-]=[N+]=Nc1ccccc1[C@@H]1OC(c2ccc(OCCCO)cc2)=N[C@]1(Cc1ccccc1)C(=O)NCc1ccccc1`, for which the z-score was -0.165 (inactive) in [1]; 31.6 (active) in test [3]; 29.2 (active) in [4]; 3.08 (inactive) in test [5]; 7.04 (inactive) in test [6]; -0.403 in test [7]. For the same molecule, the z-score in test [8] is -2.11 (inactive); in [9], 1.15 (inactive); in test [10], 0.377. Also, the composite z-score in [2] was 0.703.
On to `COc1ccc([Si](C)(C)[C@H]2[C@H](CC(=O)N3Cc4ccccc4C[C@H]3CO)O[C@@]3(C(=O)N(Cc4ccc(N5C(=O)c6cccc7cccc5c67)cc4)c4ccccc43)[C@@H]2C)cc1`, for which the z-score in test [1] is 0.315 (inactive); in [3], 4.25 (inactive); in test [4] it was 1.36 (inactive); in test [5], 1.67 (inactive); in [6], 1.09 (inactive); in test [7], 0.412. For the same molecule, the z-score was -0.327 (inactive) in [8], 0.252 (inactive) in test [9] and -1.66 in test [10]. In [2], this molecule yielded a composite z-score of 0.0771.
On to `CN(C)C(=O)[C@@]1(Cc2ccccc2N=[N+]=[N-])N=C(c2ccc(OCCCO)cc2)O[C@H]1c1ccccc1`, for which the z-score is -0.369 (inactive) in test [1]; 25.7 (active) in [3]; 12.4 (active) in [4]; 2.85 (inactive) in [5]; 1.94 (inactive) in [6]; -0.482 in [7]. The z-score in test [8] is -3.93 (inactive); in test [9], 0.711 (inactive); in test [10] it was -2.45. The molecule further yielded a composite z-score in test [2] of 0.465.
For `C=CCN1C(=O)[C@]2(O[C@H](CCO)[C@@H]([Si](C)(C)c3ccc(OC)cc3)[C@@H]2C)c2cc(NC(=O)c3ccc(OC)cc3)ccc21`, the z-score is -1.25 (inactive) in test [1]; 7.31 (inactive) in test [3]; 2.69 (inactive) in test [4]; -0.357 (inactive) in test [5]; 1.3 (inactive) in test [6]; -0.309 in [7]. The z-score in [8] is -3.97 (inactive); in test [9] it was -0.48 (inactive); in test [10], 1.38. Besides, the composite z-score in test [2] stood at 0.0494.
`C=CCC(OC(C)=O)[C@@H]1[C@@H](N(Cc2ccc(-c3ccccc3)cc2)C(=O)c2ccc(C)cc2)c2cc(OCCCO)ccc2N1C(=O)Cc1ccc2ccccc2c1` (stereo not given in full): the z-score in test [1] is 2.43 (inactive); in test [3] it was -0.0828 (inactive); in test [4], -0.66 (inactive); in [5], -1.45 (inactive); in [6], -0.938 (inactive); in test [7], 1.23. For the same molecule, the z-score in test [8] is -1.68 (inactive); in test [9], 0.934 (inactive); in test [10] it was 1.62. The molecule further displayed a composite z-score in test [2] of -0.0011.
For `CN1C(=O)C2C(C1=O)C1C=C(CCCO)C2C(c2cccs2)N1Cc1cc2c(cc1Br)OCO2` (stereo not given), the z-score was -0.139 (inactive) in test [1]; 25.1 (active) in test [3]; 15.9 (active) in test [4]; 0.0521 (inactive) in [5]; 1.58 (inactive) in [6]; 0.791 in [7]. Moreover, the z-score in test [8] is 0.196 (inactive); in [9] it was 0.0713 (inactive); in test [10] it was 0.741. Besides, the composite z-score in test [2] was -0.0587.
In the case of `CCCC=C(CCC)[C@@H](NS(=O)(=O)c1cccc2cccnc12)c1ccc(-c2ccccc2)cc1`, the z-score in test [1] is -1.37 (inactive); in test [3], 0.012 (inactive); in test [4], 0.451 (inactive); in test [5] it was 1.24 (inactive); in [6] it was 0.913 (inactive); in [7] it was 0.389. Moreover, the z-score in test [8] was -0.876 (inactive); in test [9], 1.59 (inactive); in test [10], 2.39. In [2], this molecule returned a composite z-score of 0.396.
For `C=C[C@H](C)[C@H](OC(=O)Nc1ccc(OC)cc1)c1ccc(OCCO)cc1`, the z-score in test [1] is 0.566 (inactive); in test [3], 12.4 (active); in test [4] it was 1.76 (inactive); in test [5], 0.193 (inactive); in test [6], 0.746 (inactive); in [7], -0.196. The z-score in test [8] is -0.288 (inactive); in [9] it was 0.436 (inactive); in test [10] it was -2.19. Further, the composite z-score in [2] was 0.126.
As to `CC1CC/C=C\[C@H]2OC34C=CCN(CCN5CCOCC5)C(=O)[C@H]3N(C(C)CO)C(=O)[C@@H]4C2C(=O)O1` (stereo not given in full), the z-score in [1] was -0.197 (inactive); in test [3], 0.77 (inactive); in test [4], -0.306 (inactive); in test [5] it was 0.753 (inactive); in test [6], 0.233 (inactive); in test [7] it was 0.0656. For the same molecule, the z-score in test [8] is 0.801 (inactive); in test [9], -0.323 (inactive); in [10], 1.58. Further, the composite z-score in test [2] is -0.147.
As to `CN1C(=O)C2C=CC(C(O)c3cc(C(F)(F)F)cc(C(F)(F)F)c3)N(Nc3ccccc3)C2C1=O` (stereo not given), the z-score in test [1] is -1.07 (inactive); in test [3], 0.277 (inactive); in test [4], 0.301 (inactive); in [5], -0.753 (inactive); in test [6], 0.797 (inactive); in [7], -0.77. Also, the z-score in test [8] was -1.59 (inactive); in test [9], -4.95 (inactive); in test [10], -1.99. In [2], this molecule registered a composite z-score of 0.0341.
